The values that follow come from the OligoGym collection.
Note: reference of the scale not given here.

One experiment has as its target SLC39A12. As to the kind of experiment: pooled miR-30 sensor sort-seq; sequence = guide strand. The following applies: shRNA.
TTGCAGTTGATTTTACTCCAAC: the sensor-assay potency score (higher = more potent) was -1.11.

As for TTGTGTTTGAACATGAGTCATT, the sensor-assay potency score (higher = more potent) was -0.725.

Regarding TATTCTGTAAAGTAGTCTGGGG, the sensor-assay potency score (higher = more potent) was -0.404.

For TTTATTACTCATGTTGAGCTTT, the sensor-assay potency score (higher = more potent) was -0.0356.

Another experiment deals with SLC39A3. The description is as above. As to conditions: shRNA.
Turning to TCAGTGTTGAAAATGCATCAGA, the sensor-assay potency score (higher = more potent) is -0.941.

Regarding TAGGTGGGTAGTCTGGTCTGAT, the sensor-assay potency score (higher = more potent) is -0.578.

For the sequence TTGCAGAGAGAGAGGATCTTTT, the sensor-assay potency score (higher = more potent) was -0.914.

TGATTATCAGGTGACAACCGAC: the sensor-assay potency score (higher = more potent) was -1.07.

Regarding TTAAAAAGTAGCAGTGCTCTGA, the sensor-assay potency score (higher = more potent) worked out at 0.00339.

With TGTCTCGATGATCTTCACGGGG, the sensor-assay potency score (higher = more potent) was -0.768.

For the sequence TCTGTCTCGATGATCTTCACGG, the sensor-assay potency score (higher = more potent) was -0.084.

Turning to TTTCTGGACACTAGGCACGAGG, the sensor-assay potency score (higher = more potent) was -1.43.

Take TTACCTTTTCCCTCACAGCGGG: the sensor-assay potency score (higher = more potent) was -0.333.

Take TAGTCGGTGCTGATGTGGCCGA: the sensor-assay potency score (higher = more potent) is -1.33.

With AAAATCTGTCTCGATGATCTTC, the sensor-assay potency score (higher = more potent) was 0.079.

For TACCTTTTCCCTCACAGCGGGC, the sensor-assay potency score (higher = more potent) was -1.41.

Another experiment deals with SLC44A2. The experiment is described as above. The following applies: shRNA.
As to TTACTTGTTTCTCGCAGTCTGG, the sensor-assay potency score (higher = more potent) was -0.794.

Sequence TTATAGTACTCAAAGTCCCGGG had a sensor-assay potency score (higher = more potent) of 0.0732.

As to TATAGTACTCAAAGTCCCGGGA, the sensor-assay potency score (higher = more potent) is -0.338.

TGTAGCAGTGAAATATTCCGTA displayed a sensor-assay potency score (higher = more potent) of 0.424.

In the case of TTTGATGAGTGCAATCGCGATG, the sensor-assay potency score (higher = more potent) is -0.724.

TAATCCAGTACCAAGAGACGGT yielded a sensor-assay potency score (higher = more potent) of 0.196.

Consider TCAGACACAAACACCGTCCTTC, for which the sensor-assay potency score (higher = more potent) was 0.677.

With TACTTGTTTCTCGCAGTCTGGA, the sensor-assay potency score (higher = more potent) was -0.0969.

For TTGTTGGTCTTGTTCAAGGGTT, the sensor-assay potency score (higher = more potent) was -0.803.

For TCTTTGATGAGTGCAATCGCGA, the sensor-assay potency score (higher = more potent) was -1.09.

For TTATAGACCGCTTCGTTGGAAG, the sensor-assay potency score (higher = more potent) is -0.973.

The target of the next experiment is SLC45A3. Described as above. The following applies: shRNA.
In the case of AAGGTCATGAGTGCCATCCAGC, the sensor-assay potency score (higher = more potent) was -1.03.

Consider TAGGTGTGTCTCAACTAGGAGG, for which the sensor-assay potency score (higher = more potent) is -0.961.

Turning to TTTGGGCAGGAACACCTGCTTC, the sensor-assay potency score (higher = more potent) was -1.54.

For TAGGCAGTGACAGACTGGCTGA, the sensor-assay potency score (higher = more potent) was -0.555.

On to TTCATCATAGTGTCTCCGGGCC, for which the sensor-assay potency score (higher = more potent) turned out to be 0.0522.

Turning to AAAGGTTAGCAGGTTGACCAGC, the sensor-assay potency score (higher = more potent) is -0.476.

As to TAGCAGGTTGACCAGCAAGAGC, the sensor-assay potency score (higher = more potent) was -1.81.

Regarding TCTTGTCAAATACTACCTGTGT, the sensor-assay potency score (higher = more potent) is -0.281.

With TGAACTTCTCCTCTACCCCCAC, the sensor-assay potency score (higher = more potent) was -0.547.

As for TAGCTGTTAACCCTGAGCCTGG, the sensor-assay potency score (higher = more potent) is -0.971.

Regarding TAAAACAGCGTGAAGGTCATGA, the sensor-assay potency score (higher = more potent) is 0.302.

As to AAATCCGTGTAAAACAGCGTGA, the sensor-assay potency score (higher = more potent) is -0.511.
